From PubChem BioAssay (NCI)
The panel holds about 79,000 compounds, 15% with a hit somewhere; the sample as a whole holds those more often. Unmarked numbers belong to inactive results. Calls of active or inactive are those of the source. Cut-off read from the data, not from the text of the source: active = growth inhibition above about 70%; inactive = the rest.

Assays:
[1] = NCI Yeast Anticancer Drug Screen. Data for the rad52 strain (AID 147);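 note: 0% = growth of vehicle-treated control cultures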; details: S. cerevisiae rad52 mutant growth inhibition, hits give high values
Outline: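 Inhibition of yeast growth, referenced to vehicle controls, was the measured output for a strain with defective DNA damage repair.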

[2] = NCI Yeast Anticancer Drug Screen. Data for the wt1 strain (AID 149);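 note: 0% = growth of vehicle-treated wt1 cultures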; details: S. cerevisiae wt1 strain (SPY 50644) growth inhibition, hits give high values
Outline: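 Readout: yeast growth inhibition, normalised to vehicle controls, in the wt1 strain exposed to test compounds.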

[3] = NCI Yeast Anticancer Drug Screen. Data for the rad50EPP+ strain (AID 151);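 note: 0% = growth of vehicle-treated control cultures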; details: S. cerevisiae rad50 mutant strain, hits give high values
Outline: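 Genetically defined yeast (rad50EPP+, DNA damage repair alteration) is grown with compound, and inhibition of growth is expressed relative to vehicle-treated controls.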

[4] = NCI Yeast Anticancer Drug Screen. Data for the mgt1 strain (AID 153); details: S. cerevisiae mgt1 mutant growth inhibition, hits give high values
Outline: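 In the mgt1 strain, test compounds were added and growth inhibition was determined relative to vehicle-treated controls.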

[5] = NCI Yeast Anticancer Drug Screen. Data for the rad50 strain (AID 155);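 note: 0% = growth of vehicle-only cultures of the same strain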; details: S. cerevisiae rad50 strain growth inhibition, hits give high values
Outline: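 Compounds were tested on a yeast strain with an engineered DNA damage repair alteration; the reported value is growth inhibition normalised to vehicle treatment.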

[6] = NCI Yeast Anticancer Drug Screen. Data for the mec2-1 strain (AID 157); details: S. cerevisiae mec2-1 strain, hits give high values
Outline: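 Each compound was tested on mec2-1 yeast, a strain altered in DNA damage repair or cell cycle control. Growth inhibition is reported relative to vehicle.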

[7] = NCI Yeast Anticancer Drug Screen. Data for the rad14 strain (AID 159);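 note: 0% = growth of vehicle-treated control cultures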; details: S. cerevisiae rad14 strain growth inhibition, hits give high values
Outline: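 Compound-treated yeast with a defined DNA-repair lesion; growth inhibition normalised to vehicle-treated cultures.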

[8] = NCI Yeast Anticancer Drug Screen. Data for the sgs1 mgt1 strain (AID 161);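 note: 0% = growth of cultures given vehicle only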; details: S. cerevisiae sgs1 mgt1 strain, hits give high values
Outline: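 Test agents were incubated with a DNA-repair-mutant yeast strain. Growth was then read and compared against vehicle-treated controls.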

[9] = NCI Yeast Anticancer Drug Screen. Data for the bub3 strain (AID 167); details: S. cerevisiae bub3 mutant strain, hits give high values
Outline: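 Growth of a checkpoint-deficient yeast mutant is measured after compound exposure. Values represent inhibition relative to vehicle.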

[10] = NCI Yeast Anticancer Drug Screen. Data for the wt2 strain (AID 169);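 note: 0% = growth of vehicle-treated yeast cultures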; details: S. cerevisiae wt2 strain growth inhibition, hits give high values
Outline: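 The panel's yeast strains carry defined changes in DNA repair or cell cycle genes. Each strain is grown with compound, and growth loss is scored relative to vehicle.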

[11] = NCI Yeast Anticancer Drug Screen. Data for the mlh1 strain (AID 171);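 note: 0% = growth of vehicle-treated control cultures of the same strain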; details: S. cerevisiae mlh1 strain growth inhibition, hits give high values
Outline: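 Inhibition values reflect reduced yeast growth in the presence of compound, referenced to vehicle controls, using a strain chosen for its alteration in DNA repair or cell cycle control.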

[12] = NCI Yeast Anticancer Drug Screen. Data for the sgs1 strain (AID 173);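 note: 0% = growth of vehicle-only control cultures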; details: S. cerevisiae sgs1 mutant, hits give high values
Outline: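 Vehicle-treated cultures served as reference for growth inhibition of a yeast strain altered in DNA damage repair or cell cycle control after compound exposure.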

[13] = NCI Yeast Anticancer Drug Screen. Data for the mlh1 rad18 strain (AID 175); details: S. cerevisiae mlh1 rad18 strain growth inhibition, hits give high values
Outline: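 Inhibition values reflect reduced growth of mutant yeast versus vehicle-treated controls following compound exposure; the mutations affect DNA damage repair.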

[14] = NCI Yeast Anticancer Drug Screen. Data for the rad18 strain (AID 177); details: S. cerevisiae rad18 mutant growth inhibition, hits give high values
Outline: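 Steps: expose repair-mutant yeast to compound; measure growth; express as inhibition relative to vehicle control.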

[15] = at 5.0 µM (retest, dose inferred, filed as 0.5)
[16] = at 50.0 µM (retest, dose inferred, filed as 5.0)

Compound: CN(CCOc1ccc(Cl)cc1)CCOc1ccc(Cl)cc1
- growth inhibition ([1]; at 1.2 µM): 8%
- growth inhibition ([1]; at 3.7 µM): 18%
- growth inhibition ([1]; at 11.0 µM): 50%
- growth inhibition ([1]; at 33.0 µM): 90% (active)
- growth inhibition ([1]; at 100.0 µM): 99% (active)
- growth inhibition ([2]; at 1.2 µM): 7%
- growth inhibition ([2]; at 3.7 µM): 7%
- growth inhibition ([2]; at 11.0 µM): 10%
- growth inhibition ([2]; at 33.0 µM): 39%
- growth inhibition ([2]; at 100.0 µM): 99% (active)
- growth inhibition ([3]; at 1.2 µM): 4%
- growth inhibition ([3]; at 3.7 µM): 7%
- growth inhibition ([3]; at 11.0 µM): 7%
- growth inhibition ([3]; at 33.0 µM): 3%
- growth inhibition ([3]; at 100.0 µM): 56%
- growth inhibition ([4]; at 1.2 µM): 3%
- growth inhibition ([4]; at 3.7 µM): 13%
- growth inhibition ([4]; at 11.0 µM): 57%
- growth inhibition ([4]; at 33.0 µM): 98% (active)
- growth inhibition ([4]; at 100.0 µM): 99% (active)
- growth inhibition ([5]; at 1.2 µM): 11%
- growth inhibition ([5]; at 3.7 µM): 17%
- growth inhibition [5, 15]: 13%
- growth inhibition ([5]; at 11.0 µM): 51%
- growth inhibition ([5]; at 33.0 µM): 97% (active)
- growth inhibition [5, 16]: 97% (active)
- growth inhibition ([5]; at 50.0 µM): 99.2% (active)
- growth inhibition ([5]; at 100.0 µM): 99% (active)
- growth inhibition ([6]; at 1.2 µM): 12%
- growth inhibition ([6]; at 3.7 µM): 16%
- growth inhibition [6, 15]: 5%
- growth inhibition ([6]; at 11.0 µM): 36%
- growth inhibition ([6]; at 33.0 µM): 93% (active)
- growth inhibition [6, 16]: 99% (active)
- growth inhibition ([6]; at 50.0 µM): 99.5% (active)
- growth inhibition ([6]; at 100.0 µM): 99% (active)
- growth inhibition ([7]; at 1.2 µM): 28%
- growth inhibition ([7]; at 3.7 µM): 25%
- growth inhibition ([7]; at 11.0 µM): 48%
- growth inhibition ([7]; at 33.0 µM): 99% (active)
- growth inhibition ([7]; at 100.0 µM): 99% (active)
- growth inhibition [8, 15]: 25%
- growth inhibition [8, 16]: 99% (active)
- growth inhibition ([8]; at 50.0 µM): 99.7% (active)
- growth inhibition ([9]; at 1.2 µM): 16%
- growth inhibition ([9]; at 3.7 µM): 23%
- growth inhibition [9, 15]: 10%
- growth inhibition ([9]; at 11.0 µM): 60%
- growth inhibition ([9]; at 33.0 µM): 97% (active)
- growth inhibition [9, 16]: 98% (active)
- growth inhibition ([9]; at 50.0 µM): 99.6% (active)
- growth inhibition ([9]; at 100.0 µM): 97% (active)
- growth inhibition ([10]; at 1.2 µM): 8%
- growth inhibition ([10]; at 3.7 µM): 11%
- growth inhibition ([10]; at 11.0 µM): 26%
- growth inhibition ([10]; at 33.0 µM): 89% (active)
- growth inhibition ([10]; at 100.0 µM): 99% (active)
- growth inhibition ([11]; at 1.2 µM): 13%
- growth inhibition ([11]; at 3.7 µM): 17%
- growth inhibition ([11]; at 11.0 µM): 41%
- growth inhibition ([11]; at 33.0 µM): 98% (active)
- growth inhibition ([11]; at 100.0 µM): 99% (active)
- growth inhibition ([12]; at 1.2 µM): 18%
- growth inhibition ([12]; at 3.7 µM): 23%
- growth inhibition ([12]; at 11.0 µM): 48%
- growth inhibition ([12]; at 33.0 µM): 98% (active)
- growth inhibition ([12]; at 100.0 µM): 99% (active)
- growth inhibition [13, 15]: 22%
- growth inhibition [13, 16]: 99% (active)
- growth inhibition ([13]; at 50.0 µM): 99.5% (active)
- growth inhibition ([14]; at 1.2 µM): 14%
- growth inhibition ([14]; at 3.7 µM): 11%
- growth inhibition ([14]; at 11.0 µM): 23%
- growth inhibition ([14]; at 33.0 µM): 80% (active)
- growth inhibition ([14]; at 100.0 µM): 99% (active)
